The campaign covered roughly 320,000 compounds. About 2,100 (0.66%) were called active. Inconclusive results (about 53%) are left out. Calls come from the whole dose curve; as a rule, active = well fitted inhibition curve with a large enough effect in the signal ratio, with a control signal flat (not every such curve was filed as active); inconclusive = small, poorly fitted or top-dose-only effect, or effect the other way, or a change in a side signal; inactive = flat fitted curve, though single readings scatter; the % refers to the signal ratio. Only a selection was taken, and actives are over-represented in it overall.
Assay: qHTS Assay for Lipid Storage Modulators in Drosophila S3 Cells;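 for cell number change: cells counted by Cell Tracker Red CMTPX staining in the red channel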
Details: BODIPY lipid droplet fluorescence, 18-24 h, cells fed with added oleic acid; cell number change: measured here: cell count max response; series mostly up to 46.1 µM
Outline: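 Laser-scanning cytometry quantifies lipid droplet accumulation (500–530 nm total intensity; droplet/cell object ratio) in oleic acid-fed (400 uM added) Drosophila S3 cells treated with a concentration series. 20 uM Triacsin C defined 100% inhibition.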
Potency is the fitted concentration of half-maximal effect.

| SMILES | Potency | cell number change |
| --- | --- | --- |
| CSc1ccccc1OCc1cc(C(=O)NCCN2CCCc3ccccc32)no1 | inactive | – |
| Cc1cccc(NC(=O)NCC(c2ccc(F)cc2)N2CCN(C)CC2)c1 (stereo not given) | inactive | – |
| COc1cc(/C=C/C(=O)OCC(=O)N2CC3(C)CC2CC(C)(C)C3)ccc1O (stereo not given) | 0.651 µM (active) | 18.4% |
| CC(=O)Nc1cccc(-c2nn[nH]n2)c1 | inactive | 9.02% |
| CCOC(=O)N1CCN(C(=O)c2ccc3c(=O)n(CCc4ccccc4)c(=O)[nH]c3c2)CC1 | inactive | – |
| N=c1c(C(=O)NCCc2ccccc2)cc2c(=O)n3ccccc3nc2n1Cc1ccco1 | 0.82 µM (active) | -1.35% |
| COc1ccccc1CNC(=O)[C@@H]1CCCN1S(=O)(=O)c1ccc(Cl)cc1 | inactive | -7.14% |
| CCCNc1c(NS(=O)(=O)c2ccc(Br)cc2)c(=O)oc2ccccc12 | inactive | -47.1% |
| C/C(=N/NC(=O)CN(c1ccccc1)S(=O)(=O)c1ccccc1)c1ccccc1O | inactive | 19.6% |
| Cc1ccc(CCNC(=O)C2CCCN(S(=O)(=O)N3CC(C)CC(C)C3)C2)cc1 (stereo not given) | inactive | -24.2% |
| O=C(c1cc(COc2ccc(F)cc2Cl)on1)N1CCCC(OCc2cccnc2)C1 (stereo not given) | inactive | -4.29% |
| CCCOc1cccc(C2/C(=C(/O)c3ccncc3)C(=O)C(=O)N2CCCN(C)C)c1 (stereo not given) | inactive | -3.79% |
| CC(C(=O)N1CCc2ccccc2C1)N(c1ccccc1)S(C)(=O)=O (stereo not given) | 2.06 µM (active) | -18% |
| CCOC(=O)c1c(C)n(C)c2cc([N+](=O)[O-])c(O)c([N+](=O)[O-])c12 | inactive | 7.01% |
| CCOc1ccc(/C=C/C2=Cc3c(sc(NC(=O)CSc4n[nH]c(N)n4)c3C#N)C(C)(C)C2)cc1 | 14.6 µM (active) | -29.6% |
| O=C(COC(=O)c1c2c(nc3ccccc13)CCCC2)c1cccs1 | inactive | 9.93% |
| COC(=O)COc1ccc(S(=O)(=O)Nc2ccc(C(N)=O)cc2)cc1 | inactive | 10.2% |
| CC(=O)CSc1cc(-c2ccccc2)nc2ncnn12 | inactive | -21.4% |
| O=C1[C@@H]2Cc3c([nH]c4ccccc34)C(c3ccc([N+](=O)[O-])cc3)N2C(=O)CN1C1CC1 (stereo not given in full) | inactive | 5.54% |
| COc1ccc2c3n(nc2c1)CCN=C3c1ccc(Cl)cc1 | inactive | 28.7% |
| COc1ccc(C(=O)N/C(=C\c2cn(C)c3ccccc23)C(=O)N2CCOCC2)cc1OC | 23.1 µM (active) | 9.92% |
| CCOC(=O)N1CCN(CC(O)COc2c(C)cc(C)cc2C)CC1 (stereo not given) | inactive | 5% |
| CC(C)Nc1nc(NC(C)C)nc(SCC(N)=O)n1 | inactive | -10.2% |
| CCc1cc(=O)oc2c3c(cc(OCC(=O)NCc4cccnc4)c12)OC(C)(C)CC3 | 7.31 µM (active) | 1.59% |

| SMILES | Potency | cell number change |
| --- | --- | --- |
| CSc1c(CC(=O)NCCCO)n(Cc2ccccc2)c2ccccc12 | inactive | -1.72% |
| CC12C(=O)N(n3cnnc3)C(=O)C1C1C=CC2C1 (stereo not given) | 18.4 µM (active) | 2.58% |
| COc1cc(C(=O)N(Cc2ccc(C)o2)C2CCS(=O)(=O)C2)cc(OC)c1OC (stereo not given) | inactive | -6.11% |
| Cc1ccc(S(=O)(=O)NCc2ccccc2)cc1C(=O)NCc1ccccn1 | inactive | -8.5% |
| COCCNC(=O)c1ccc2c(c1)S(=O)(=O)c1cc(Cl)ccc1C2=O | 5.8 µM (active) | 9.21% |
| CCCC(C)n1[nH]c(=O)cc1N (stereo not given) | inactive | 0.134% |
| CC(C(=O)N1CCc2ccccc21)N1CCN(Cc2ccc(Cl)cc2)CC1 (stereo not given) | inactive | -3.17% |
| CC1CCCN(S(=O)(=O)c2ccc(NC(=O)CN3CCCCC3)cc2)C1 (stereo not given) | inactive | -3.44% |
| CC(C)NC(=O)c1ccc2c(c1)N(CC(=O)NC1CCCCC1)C(=O)C(C)(C)O2 | inactive | 19% |
| CCC(C(=O)NCc1ccco1)N(C(=O)CNS(=O)(=O)c1ccc(F)cc1)c1ccccc1F (stereo not given) | inactive | -1.9% |
| O=C(COC(=O)CCc1c[nH]c2ccccc12)Nc1ccc([N+](=O)[O-])cc1 | inactive | -0.284% |
| COC(=O)C1=CN(c2cccc(C)c2)C=C(C(=O)OC)C1c1cc(OC)c(O)c([N+](=O)[O-])c1 | 25.9 µM (active) | -3.94% |
| O=C(O)CSCc1nc2ccccc2[nH]1 | inactive | – |
| CN1CCC(N(C)CC(O)c2ccccc2)CC1 (stereo not given) | inactive | -4.15% |
| COc1ccc(CNC(C)C23CC4CC(CC(C4)C2)C3)c(OC)c1OC (stereo not given) | inactive | 0.296% |
| Cc1ccnc(NC(=O)CCC(=O)N(CC(=O)NC(C)(C)C)c2ccc3c(c2)OCCO3)c1 | inactive | 5.82% |
| CC(=O)C1=C(O)C(=O)N(CCc2c[nH]c3ccccc23)C1c1ccccc1 (stereo not given) | inactive | 3.29% |
| CCn1c2ccccc2c2nc3cc(C(=O)O)ccc3nc21 | 0.58 µM (active) | -24.2% |
| CCc1cccc2cc3c(N)c(C(=O)Nc4ccc(S(=O)(=O)N5CCCC5)cc4)sc3nc12 | 5.8 µM (active) | 0.905% |
| O=C1C2C(c3cccc(/C=C/c4ccccc4)c3)CC=CC2C(c2ccc(C(F)(F)F)cc2)N1Cc1ccccc1 (stereo not given) | inactive | -0.28% |
| CC12CC(c3ccccc3O1)C(C(=O)N1CCOCC1)C(=O)N2 (stereo not given) | inactive | -1.42% |
| O=C(NN=C1CCCC1)c1ccccc1[N+](=O)[O-] | inactive | 7.42% |
| Clc1ccc(CNC2CCCC2)c(Cl)c1 | inactive | -13.9% |
| CCn1cc(C(=O)NCCCN(CC(C)C)CC(C)C)c(=O)c2cc(S(=O)(=O)N3CCOCC3)ccc21 | inactive | 21.3% |

| SMILES | Potency | cell number change |
| --- | --- | --- |
| CC(=O)Oc1ccc(N2C(=O)[C@@H]3[C@H](C2=O)[C@H]2c4ccccc4C=NN2[C@@H]3C(C)=O)cc1 | inactive | 17.5% |
| COc1cc(/C=N/NC(=O)COc2ccc(-n3cnnn3)cc2)ccc1OCC(N)=O | inactive | 7.43% |
| CSc1nnc(-c2ccccc2)n1C | inactive | -0.435% |
| COc1cc(CNC2CCCCCCC2)c(Br)cc1OCCO | inactive | -14% |
| Cc1ccccc1OCc1ccc(C(=O)N2CC(C)OC(C)C2)o1 (stereo not given) | 32.6 µM (active) | 14.8% |
| COc1ccc(NC(=O)CN(C)C(=O)CSCc2ccc(C)cc2)cc1 | 10.3 µM (active) | -11% |
| CCO[C@@H]1OC(C(=O)NC2CC2)=C[C@H](c2csc3ccccc23)[C@H]1CCCO | inactive | 0.265% |
| c1ccc(Cc2nnc3sc(-c4ccccn4)nn23)cc1 | inactive | – |
| COc1cc(C(=O)Oc2ccc(C(=S)N3CCOCC3)cc2)cc(OC)c1OC | inactive | -0.493% |
| CCC1CCCCN1CCCNC(=O)CCC(=O)N1CCOc2ccccc21 (stereo not given) | inactive | 10.7% |
| O=C(NC12CC3CC(CC(C3)C1)C2)c1ccc(Br)o1 | inactive | -22.8% |
| O=C1NC2(Nc3ccccc31)C(=O)Nc1ccc(Br)cc12 (stereo not given) | inactive | -0.207% |
| O=C(Nc1nccs1)c1ccccc1Br | inactive | 3.63% |
| CCOC(=O)Cn1c(=O)c2c(nc3n2CCS3)n(C)c1=O | inactive | 2.48% |
| O=C1Nc2ncccc2OC1CCO (stereo not given) | 25.9 µM (active) | -19.3% |
| COCc1ccc(C(=O)Nc2ccccc2C(=O)NCc2cccnc2)cc1 | inactive | 10.3% |
| CCOC(=O)C1[C@H]2C(=O)N(C(C)c3ccc(OC)cc3)C[C@]23C=C[C@H]1O3 (stereo not given in full) | inactive | -3.61% |
| O=C1ON=C(c2ccccc2)/C1=C/c1ccccc1 | inactive | -8.78% |
| CCn1c(=O)c(=O)[nH]c2c(=O)oc3ccc(S(=O)(=O)Nc4ccc(OC)cc4)cc3c21 | 4.61 µM (active) | 1.26% |
| CCn1c(=S)[nH]c2cc(C(=O)OC)ccc2c1=O | inactive | 11.1% |
| Cc1ccnc(Sc2ncccc2[N+](=O)[O-])n1 | 29.1 µM (active) | -11.7% |
| COc1ccccc1OCc1cc(C(=O)N2CCCC(OCc3cccnc3)C2)no1 (stereo not given) | inactive | 8.19% |
| CCSc1ccc(-c2ccco2)nn1 | inactive | 13.6% |
| COc1ccc(/C=N/NC(=O)c2nc(-c3ccccc3)cc(-c3ccccc3)n2)cc1 | inactive | -21.2% |

| SMILES | Potency | cell number change |
| --- | --- | --- |
| O=C(O)c1cccc2c1C(=O)c1ccc(-c3ccc(F)cc3F)cc1S2(=O)=O | inactive | 1.93% |
| CCCc1cc2c(=O)c(-c3ccccn3)c(C)oc2cc1O | inactive | -9.21% |
| Cc1ccc(NC(=O)CS(=O)CC(=O)NCCCc2ccccc2)cc1Cl (stereo not given) | inactive | – |
| O=C(NCc1cccnc1)Nc1cccc([N+](=O)[O-])c1 | inactive | 6.23% |
| Cc1cc(C)nc(N2CCN(C(=O)CCC(=O)Nc3nnc(C(C)C)s3)CC2)n1 | inactive | 0.873% |
| CCC(=O)Nc1c2c(nn1-c1ccccc1)CSC2 | inactive | 19% |
| CCNC(=O)COc1ccc(/C=C2\COc3ccccc3C2=O)cc1OC | 3.66 µM (active) | – |
| Cc1ccc(S(=O)(=O)NCc2ccccc2)cc1C(=O)N1CCCCCCC1 | inactive | -10.2% |
| CCS(=O)(=O)N1CCN(S(=O)(=O)c2ccc3ccccc3c2)CC1 | inactive | 16.6% |
| CC(=O)Nc1ccc(NC(=S)NC(=O)/C=C/c2ccco2)cc1 | 4.61 µM (active) | -27.7% |
| CC1(C)C2CCC(C2)C1(C)NC(=O)CNC1CCCCC1 (stereo not given) | inactive | – |
| Cc1ccc(S(=O)(=O)N2CCOCC2)cc1NC(=O)COC(=O)c1cnc(Cl)c(Cl)c1 | inactive | 24.4% |
| CCOc1ncccc1C(=O)N(CC)CC(=O)Nc1ccc(NC(C)=O)cc1 | inactive | 4.04% |
| Cc1ccc(C)c(NC(=O)c2cc[n+](C)cc2)c1 | inactive | -24.7% |
| COc1ccc(CCNCc2c(OC)ccc3ccccc23)cc1OC | inactive | 20.1% |
| Cn1nccc1C(=O)NC1CC(C)(C)Cc2c1cnn2-c1ccc(F)cc1 (stereo not given) | inactive | – |
| Cc1ccc(C2=NNC(C(O)C(O)C(O)C(C)O)S2)cc1 (stereo not given) | inactive | – |
| CCc1ccc2[nH]c3nc(SCC(=O)NCC4CCCO4)nnc3c2c1 (stereo not given) | inactive | 8.06% |
| Cc1ncoc1C(=O)NCc1ccccc1Cl | inactive | -13.1% |
| CCOc1ccc(S(=O)(=O)N2CCCC(C(=O)N3CCOCC3)C2)cc1Cl (stereo not given) | inactive | 16.4% |
| O=C(Sc1ccccc1)c1cccc(Cn2cc(C(F)(F)F)ccc2=O)c1 | inactive | 1.6% |
| Cc1ccc(C2C(C(=O)c3ccco3)=C(O)C(=O)N2c2ncccn2)cc1 (stereo not given) | inactive | 10.6% |
| Cc1ccc(S(=O)(=O)NCCC(=O)NCCCSc2ccccc2)cc1 | 16.4 µM (active) | -14.6% |

Source: PubChem BioAssay AID2685 (National Center for Advancing Translational Sciences (NCATS), 2010)
